± gives the standard deviation of the averaged measurements.
Each compound was assayed on TDF (assay: cell number relative to DMSO (% of DMSO); higher = more cells (less growth inhibition / toxicity)). Details: concentration: 10 µM; 24 h.
Procedure, shortened: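 In 384-well plates holding 800 HCC1569 or TDF cells per well in RPMI with 10% FBS, compounds were tested at 10 µM for 24 h at 37 °C in triplicate. Fixation used 3.7% formaldehyde. Staining used a rabbit anti-H1.0 antibody with an AlexaFluor 647 secondary, plus DAPI. Each value, H1.0 nuclear intensity or cell number, is a median of replicates shown as percent of the plate control, and HCC1569 values were smoothed for positional effects.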
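Note: TDF denotes transformed human dermal fibroblasts of mesenchymal origin.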

Compared with CC(C)NP(=O)(NC(C)C)OP(=O)(NC(C)C)NC(C)C [Tetraisopropyl pyrophosphoramide], Cc1c(N)nc(C(CC(N)=O)NCC(N)C(N)=O)nc1C(=O)NC(C(=O)NC(C)C(O)C(C)C(=O)NC(C(=O)NCCc1nc(-c2nc(C(=O)NCCC[S+](C)C)cs2)cs1)C(C)O)C(OC1OC(CO)C(O)C(O)C1OC1OC(CO)C(O)C(OC(N)=O)C1O)c1cnc[nH]1.O=S(=O)([O-])O (stereo unspecified) [Bleomycin sulfate] is lower in cell number: 104 for the first, 99.4 for the second.

First: COc1ccc2c(c1)=NC1=C(C)NCCC=21 [Harmaline]
Second: COc1cc(C(=O)OC2CC3CCC(C2)N3C)ccc1O (stereo unspecified) [Fillalbin]
The cell number of the first is higher: 103 for the first, 93.9 for the second.

First: CC1OC1P(=O)([O-])[O-].[Na+].[Na+] (stereo unspecified) [Phosphomycin disodium]
Second: CC1OC(OC2CC(O)C3(CO)C4C(O)CC5(C)C(C6COC(=O)C6)CCC5(O)C4CCC3(O)C2)C(O)C(O)C1O (stereo unspecified) [Dihydroouabain]
The cell number of the first is higher: 91.3 for the first, 43.7 for the second.

First: Clc1ccc(C(c2ccc(Cl)cc2)n2cc[n+](CC(OCc3ccc(Cl)cc3Cl)c3ccc(Cl)cc3Cl)c2)cc1.[Cl-] (stereo unspecified) [Calmidazolium chloride]
Second: COC(=O)C1(O)CC2OC1(C)n1c3ccccc3c3c4c(c5c6ccccc6n2c5c31)C(=O)NC4 (stereo unspecified) [K-252a, Nocardiopsis sp.]
The cell number of the first is lower: 0.84 for the first, 2.54 for the second.

First: O=C(O)C=CC(=O)O.O=C(O)C=CC(=O)O.c1ccc2nc(N3CCNCC3)ccc2c1 [Quipazine dimaleate]
Second: COc1ccc2c3c1OC1C(=O)CCC4(O)C(C2)N(CC2CC2)CCC314.Cl (single isomer, unassigned; (-)) [(-)-3-Methoxynaltrexone hydrochloride]
The cell number of the first is lower: 103 for the first, 109 for the second.

For NCCCNCCSP(=O)(O)O [Amifostine], the cell number was 104 ± 2.8.

Source: the supplement of paper PMC7156485
